Experimental data reported in PubChem BioAssay (NCATS).
Results filed as inconclusive are left out. Activity calls are given as the source filed them. Calls come from the whole dose curve; as a rule, active = well fitted curve in the direction sought with a large enough effect; inconclusive = small, poorly fitted or top-dose-only effect, or another doubt; inactive = no such curve, though single readings can be large; an effect the other way counts as inactive or inconclusive.

Tests used:
[1] = Quantitative High-Throughput drug screen in 47 multiple myeloma cell lines against the NCATS MIPE library collection: INA6_PLB cell viability assay (AID 1918965; note: nearly all actives have a fitted effect of over 55% in size)
Method in brief: (§1)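 We plated 500 myeloma cells per well, pinned in MIPE 4.0 compounds, and incubated for 48 hours at 37C. ATP was then quantified with CellTiter-Glo, with DMSO and media-only wells defining 100% and 0%.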

[2] = Quantitative High-Throughput drug screen in 47 multiple myeloma cell lines against the NCATS MIPE library collection: H1112_PLB cell viability assay (AID 1918967; note: nearly all actives have a fitted effect of over 30% in size)
Method in brief: as §1

[3] = Quantitative High-Throughput drug screen in 47 multiple myeloma cell lines against the NCATS MIPE library collection: Karpas25_ECACC cell viability assay (AID 1918968; note: nearly all actives have a fitted effect of over 35% in size)
Method in brief: as §1

[4] = Quantitative High-Throughput drug screen in 47 multiple myeloma cell lines against the NCATS MIPE library collection: KMS12PE_JCRB cell viability assay (AID 1918972); note: nearly all actives have a fitted effect of over 30% in size
Method in brief: as §1

[5] = Quantitative High-Throughput drug screen in 47 multiple myeloma cell lines against the NCATS MIPE library collection: KMS20_JCRB cell viability assay (AID 1918973); note: nearly all actives have a fitted effect of over 45% in size
Method in brief: as §1

[6] = Quantitative High-Throughput drug screen in 47 multiple myeloma cell lines against the NCATS MIPE library collection: NCIH929_DSMZ cell viability assay (AID 1918978); note: nearly all actives have a fitted effect of over 35% in size
Method in brief: (§2)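 Plated at 500 cells per well, myeloma lines received MIPE 4.0 compounds by pin tool. Following 48 h culture at 37 °C, CellTiter-Glo luminescence gave viability relative to DMSO and media-only controls.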

[7] = Quantitative High-Throughput drug screen in 47 multiple myeloma cell lines against the NCATS MIPE library collection: OCIMY1_PLB cell viability assay (AID 1918979); note: nearly all actives have a fitted effect of over 35% in size
Method in brief: as §2

[8] = Quantitative High-Throughput drug screen in 47 multiple myeloma cell lines against the NCATS MIPE library collection: MM1S_ATCC cell viability assay (AID 1918980); note: nearly all actives have a fitted effect of over 45% in size
Method in brief: as §2

[9] = Quantitative High-Throughput drug screen in 47 multiple myeloma cell lines against the NCATS MIPE library collection: JIM1_ECACC cell viability assay (AID 1918964)
Method in brief: as §1

[10] = Quantitative High-Throughput drug screen in 47 multiple myeloma cell lines against the NCATS MIPE library collection: JJN3_DSMZ cell viability assay (AID 1918966; note: nearly all actives have a fitted effect of over 50% in size)
Method in brief: as §1

[11] = Quantitative High-Throughput drug screen in 47 multiple myeloma cell lines against the NCATS MIPE library collection: KMS12BM_JCRB cell viability assay (AID 1918971); note: nearly all actives have a fitted effect of over 35% in size
Method in brief: (§3)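 Luminescent ATP measurement with CellTiter-Glo gives viability, scaled between DMSO-only wells (100%) and media-only wells (0%). Cells, 500 per well, faced library compounds for 48 hours at 37C.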

[12] = Quantitative High-Throughput drug screen in 47 multiple myeloma cell lines against the NCATS MIPE library collection: MMM1_PLB cell viability assay (AID 1918976); note: nearly all actives have a fitted effect of over 35% in size
Method in brief: as §2

[13] = Quantitative High-Throughput drug screen in 47 multiple myeloma cell lines against the NCATS MIPE library collection: MOLP8_DSMZ cell viability assay (AID 1918977); note: nearly all actives have a fitted effect of over 45% in size
Method in brief: as §2

[14] = Quantitative High-Throughput drug screen in 47 multiple myeloma cell lines against the NCATS MIPE library collection: MM1R_ATCC cell viability assay (AID 1918981); note: nearly all actives have a fitted effect of over 35% in size
Method in brief: as §2

[15] = Quantitative High-Throughput drug screen in 47 multiple myeloma cell lines against the NCATS MIPE library collection: LP1_DSMZ cell viability assay (AID 1918982); note: nearly all actives have a fitted effect of over 35% in size
Method in brief: as §2

[16] = Quantitative High-Throughput drug screen in 47 multiple myeloma cell lines against the NCATS MIPE library collection: KMS26_JCRB cell viability assay (AID 1918975); note: nearly all actives have a fitted effect of over 45% in size
Method in brief: as §3

[17] = Quantitative High-Throughput drug screen in 47 multiple myeloma cell lines against the NCATS MIPE library collection: KMS27_JCRB cell viability assay (AID 1918970); note: nearly all actives have a fitted effect of over 30% in size
Method in brief: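 Myeloma cells (500 per well) were exposed to MIPE 4.0 compounds for 48 h at 37 °C, 5% CO2; viability was read as ATP luminescence with CellTiter-Glo, normalized to DMSO-only (100%) and media-only (0%) wells.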

[18] = Quantitative High-Throughput drug screen in 47 multiple myeloma cell lines against the NCATS MIPE library collection: KMS21BM_JCRB cell viability assay (AID 1918974); details: ATP luminescence, 48 h; viability: at 45.8 µM (top of the series) unless noted
Method in brief: as §1

Measured: Potency
Potency is the fitted concentration of half-maximal effect.

O=c1c(O)c(-c2ccc(O)cc2)oc2cc(O)cc(O)c12
inactive: [7]
active: [1] 16.6 µM | [2] 20.9 µM | [3] 9.35 µM | [4] 16.6 µM | [5] 14.8 µM | [6] 9.35 µM | [8] 18.7 µM

COc1cc(N2CCC(N3CCN(C)CC3)CC2)ccc1Nc1ncc(Cl)c(Nc2ccccc2S(=O)(=O)C(C)C)n1
inactive: [3] | [7]

O=C(Nc1cccc(Br)c1)c1cccc(S(=O)(=O)N2CCCCCC2)c1
active: [9] 7.43 µM | [1] 18.7 µM | [10] 20.9 µM | [3] 18.7 µM | [11] 20.9 µM | [4] 10.5 µM | [12] 18.7 µM | [7] 14.8 µM | [14] 18.7 µM | [15] 10.5 µM
inactive: [13]

CC(=O)Oc1cc2c(s1)CCN(C(C(=O)C1CC1)c1ccccc1F)C2 (stereo not given)
active: [1] 4.69 µM | [10] 2.35 µM | [2] 2.96 µM | [3] 1.87 µM | [16] 2.96 µM | [12] 1.48 µM | [8] 0.833 µM

NC(=O)c1cnc(-c2ccc(C3(N)CCC3)cc2)c(-c2ccccc2)c1
active: [1] 10.5 µM | [2] 4.18 µM | [3] 13.2 µM | [11] 8.33 µM | [6] 1.48 µM | [14] 7.43 µM | [15] 2.64 µM

COc1ccc(Cc2nccc3cc(OC)c(OC)cc23)cc1OC
active: [9] 16.6 µM | [1] 20.9 µM | [10] 16.6 µM | [11] 16.6 µM | [7] 18.7 µM | [8] 23.5 µM | [14] 23.5 µM
inactive: [6]

CO[C@H]1C[C@@H]2CC[C@@H](C)[C@@](O)(O2)C(=O)C(=O)N2CCCC[C@@H]2C(=O)O[C@H]([C@H](C)C[C@@H]2CC[C@H](OP(C)(C)=O)[C@H](OC)C2)CC(=O)[C@H](C)C=C(C)[C@@H](O)[C@@H](OC)C(=O)[C@H](C)C[C@H](C)C=CC=CC=C1C
active: [2] 18.7 µM | [3] 20.9 µM
inactive: [8] | [14] | [15]

Cc1cc(OCCCc2c(C(=O)O)n(Cc3cccnc3)c3c(-c4c(COc5ccc(N6CCN([S+](C)(=O)[O-])CC6)cc5)nn(C)c4C)cccc23)cc(C)c1Cl
inactive: [17]
active: [1] 18.7 µM | [10] 26.4 µM | [3] 20.9 µM | [11] 26.4 µM | [4] 6.62 µM | [16] 20.9 µM | [12] 14.8 µM | [13] 20.9 µM | [6] 3.32 µM | [7] 13.2 µM | [8] 18.7 µM | [15] 14.8 µM

Cc1c[nH]c(C=C2C(=O)Nc3ccccc32)c1CCC(=O)O
inactive: [6] | [7]

c1cc(-c2sc(-c3ccncc3)c(-c3ccncc3)c2-c2ccncc2)ccn1
inactive: [13] | [7] | [15]
active: [1] 18.7 µM | [10] 16.6 µM | [17] 3.32 µM | [4] 2.96 µM | [6] 8.33 µM | [8] 26.4 µM

O=C1Nc2ccc(Cl)cc2C(C#CC2CC2)(C(F)(F)F)O1 (stereo not given)
active: [1] 20.9 µM | [2] 23.5 µM | [3] 20.9 µM | [11] 23.5 µM | [5] 20.9 µM | [16] 23.5 µM

Cc1ccc([C@@H]2O[C@H](CO)[C@@H](O)[C@H](O)[C@@H]2O)cc1Cc1ccc(-c2ccc(F)cc2)s1
active: [4] 20.9 µM | [14] 18.7 µM
inactive: [2] | [11] | [13]

CC[C@]1(O)C[C@@H]2CN(CCc3c([nH]c4ccccc34)[C@@](C(=O)OC)(c3cc4c(cc3OC)N(C=O)[C@@H]3C45CCN4CC=C[C@](CC)([C@H]45)[C@@H](OC(C)=O)[C@]3(O)C(=O)OC)C2)C1 (stereo not given in full)
inactive: [9] | [4]
active: [10] 20.9 µM | [11] 18.7 µM | [16] 23.5 µM | [12] 10.5 µM | [7] 26.4 µM | [14] 20.9 µM | [15] 20.9 µM

CNC(=O)c1ccccc1Sc1ccc2c(C=Cc3ccccn3)n[nH]c2c1
inactive: [7]
active: [1] 18.7 µM | [2] 0.296 µM | [3] 16.6 µM | [11] 16.6 µM | [4] 1.66 µM | [6] 20.9 µM | [15] 23.5 µM

O=C1NC(=O)C(=Cc2cccc(C(F)(F)F)c2)S1
inactive: [13] | [7] | [14] | [15]
active: [11] 20.9 µM

Clc1ccc(CCC(Cn2ccnc2)Sc2c(Cl)cccc2Cl)cc1 (stereo not given)
active: [3] 16.6 µM | [4] 14.8 µM | [12] 26.4 µM

CC=CCC(C)C(O)C1C(=O)NC(CC)C(=O)N(C)CC(=O)N(C)C(CC(C)C)C(=O)NC(C(C)C)C(=O)N(C)C(CC(C)C)C(=O)NC(C)C(=O)NC(C)C(=O)N(C)C(CC(C)C)C(=O)N(C)C(CC(C)C)C(=O)N(C)C(C(C)C)C(=O)N1C (stereo not given)
inactive: [8]

c1ccc2c(-c3cnn4cc(-c5ccc(N6CCNCC6)cc5)cnc34)ccnc2c1
active: [1] 2.35 µM | [2] 3.32 µM | [11] 14.8 µM

N[C@@]1(C(=O)O)CS(=O)(=O)[C@H]2[C@H](C(=O)O)[C@H]21
inactive: [13] | [7]
active: [1] 14.8 µM

O=c1c(-c2ccc(O)cc2)coc2cc(O[C@@H]3O[C@H](CO)[C@H](O)[C@H](O)[C@H]3O)ccc12
inactive: [9] | [10] | [2] | [11] | [4] | [6] | [7] | [8]

CC=CCC=CCCC(=O)[C@H]1O[C@@H]1C(N)=O
active: [9] 11.8 µM | [1] 18.7 µM | [10] 16.6 µM | [3] 18.7 µM | [4] 23.5 µM | [13] 14.8 µM | [14] 18.7 µM

CC(C(=O)O)c1ccc(-c2ccccc2)c(F)c1 (stereo not given)
inactive: [9] | [10] | [4] | [13] | [7] | [14] | [15]
active: [1] 18.7 µM | [2] 18.7 µM | [3] 20.9 µM | [5] 4.69 µM | [6] 16.6 µM | [8] 26.4 µM

C[N+]1(C)[C@@H]2CC(OC(=O)[C@H](CO)c3ccccc3)C[C@H]1[C@H]1O[C@@H]12 (stereo not given in full)
not listed: [1] | [3] | [8] | [10] | [12] | [18]
inactive: all other assays above

O=c1cc(-c2ccccc2)oc2cc(O)c(O)c(O)c12
inactive: [4]
active: [2] 20.9 µM | [3] 20.9 µM | [12] 23.5 µM | [8] 18.7 µM | [14] 23.5 µM

O=C(O)c1ccc(-c2c[nH]c3ncc(-c4ccccc4)cc23)cc1C1CCCC1
inactive: [4] | [16] | [13] | [7] | [15]

COc1ncc(-c2ccc3nccc(-c4ccnnc4)c3c2)cc1NS(=O)(=O)c1ccc(F)cc1F
active: [1] 0.0235 µM | [10] 0.118 µM | [11] 0.0662 µM | [4] 0.0935 µM | [16] 0.0526 µM

O=C(NOCC(O)CO)c1cc(Br)c(F)c(F)c1Nc1ccc(I)cc1F (stereo not given)
active: [2] 0.118 µM | [6] 1.05 µM
inactive: [16] | [13] | [7] | [14]

CC(C)(C(=O)NCC(F)(F)C(F)(F)F)C(=O)N[C@@H]1C(=O)Nc2ccccc2-c2ccccc21
active: [1] 18.7 µM | [2] 16.6 µM | [4] 16.6 µM | [6] 16.6 µM | [8] 13.2 µM
inactive: [11] | [13] | [7] | [15]

NC(=O)NN=Cc1ccc([N+](=O)[O-])o1
inactive: [2] | [13]
active: [3] 16.6 µM | [17] 14.8 µM | [18] 5.9 µM

CCCCCNC(=O)N1CCC(CN(Cc2ccc(Cl)cc2)Cc2ccc([N+](=O)[O-])s2)C1 (stereo not given)
active: [10] 23.5 µM | [3] 20.9 µM | [17] 20.9 µM | [11] 23.5 µM | [4] 18.7 µM | [12] 20.9 µM | [13] 18.7 µM | [14] 14.8 µM | [15] 29.6 µM
